# Compound activity deposited in PubChem by National Center for Advancing Translational Sciences (NCATS).
# Most compounds without a hit are left out; they make up all but 11% or so of the library.
# L3MBTL1 block: blocks human L3MBTL1; AlphaScreen L3MBTL1–H3K9me1 peptide binding; Potency, µM (top dose mostly 57.1 µM), for inactives: at the highest dose activity, negative = inhibition, usual class: inhibitors; hit rate 0.66% among 230,000; AID 485360; further: potency means the concentration at half of the fitted maximal effect; on the % scale 0 is the no-effect control and ±100 the full control effect; nearly all actives have a fitted effect of over 60% in size
#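 AlphaScreen proximity signal between nickel-chelate acceptor and streptavidin donor beads (final 10 ug/mL) reports binding of 50 nM L3MBTL1 to 75 nM biotin-H3 K9me1 peptide; complex incubated with compounds 30 min at room temperature; cefsulodin titration as control.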
# HP1b binding inh: inhibitors of HP1-beta chromodomain binding to methylated histone tails; hit rate 0.56% among 390,000; P83916; AlphaScreen HP1-beta / biotin-H3K9me3 peptide binding; Potency, µM (titrated, usually from 114 µM), inactives show at the top dose activity change, negative = inhibition, usual class: inhibitors; further: potency means the concentration at half of the fitted maximal effect; nearly all actives have a fitted effect of over 70% in size
#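 HP1-beta protein (50 nM final) preincubated 30 min at room temperature with biotinylated H3(1-18)K9me3 peptide (50 nM) in PBS pH 7.4, 0.01% Tween-20, then compound added for 30 min. AlphaScreen streptavidin donor/nickel chelate acceptor beads (10 ug/mL final), 30 min dark, luminescence read.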
# JMJD2A Tudor: inhibitors of human JMJD2A Tudor domain. O75164. AlphaScreen JMJD2A-Tudor / H3K4me3 peptide binding. Potency, µM (highest dose often 114 µM), for inactives: at the highest dose activity change, negative = inhibition, most hits filed as inhibitors. hit rate 4.4% among 390,000; further: potency means the concentration at half of the fitted maximal effect; on the % scale 0 is the no-effect control and ±100 the full control effect; nearly all actives have a fitted effect of over 50% in size
# G9a block: G9a (human) methyltransferase inhibition | G9a H3K9 monomethylation, AlphaScreen, 2 h | hit rate 8.8% among 350,000 | Potency, µM (series often up to 102 µM), without a hit: top-dose activity, negative = inhibition, actives largely listed as inhibitors | Q96KQ7; further: potency means the concentration at half of the fitted maximal effect; on the % scale 0 is the no-effect control and ±100 the full control effect; nearly all actives have a fitted effect of over 75% in size
#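 Compounds were preincubated with 20 nM G9a for 15 min, after which biotinylated H3K9 peptide (500 nM) and SAM (20 uM) started a 2 h room-temperature reaction. Monomethylated product was quantified by antibody-based AlphaScreen chemiluminescence.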
# PI5P4Ka inh: inhibitors of human PI5P4K alpha; hit rate 1.2% among 330,000; AID 652105; P48426; PI5P4Kalpha enzyme, ADP-Glo luminescence, 60 min; active compounds read low; max response, %; active means max response of -50% or lower; inconclusive means between -30% and -50%; inactive means -30% or higher; further: value at the top dose of about 77 µM; on the % scale 0 is the no-effect control and ±100 the full control effect
#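 Reactions run in 0.038 M HEPES pH 7.4, 0.28 mM EGTA, 0.1% CHAPS and 5% DMSO, with PI5P4Kalpha, substrate, compound and 5 microM ATP final, one hour at room temperature. Readout is ADP-Glo luminescence.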
# BAZ2B inh: inhibitors of human BAZ2B bromodomain | AlphaScreen BAZ2B-H3K14Ac peptide displacement | Potency, µM (doses to about 114 µM), for inactives: at the top dose activity change, negative = inhibition, actives largely listed as inhibitors | hit rate 4.4% among 360,000; further: potency means the concentration at half of the fitted maximal effect; on the % scale 0 is the no-effect control and ±100 the full control effect; nearly all actives have a fitted effect of over 60% in size
#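 In this displacement format the biotinylated H3(5-23) peptide acetylated at Lys14 serves as ligand at 50 nM, with BAZ2B at 50 nM in PBS pH 7.4 containing 0.01% Tween-20. Donor and acceptor beads are 10 ug/mL final.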
# Numbers without * were called inactive; ? = inconclusive; . = no result given; [ ] = remark or other dose. Unless noted, the call rests on the fitted dose curve; in most records, active means well fitted inhibition curve with a large enough effect; inconclusive means small, poorly fitted or top-dose-only effect; inactive means no such curve, though single readings can be large or run the other way.
SMILES,L3MBTL1 block,HP1b binding inh,JMJD2A Tudor,G9a block,PI5P4Ka inh,BAZ2B inh
Cn1c(N)c(C(=O)Nc2cccc(Cl)c2)c(=O)n(C)c1=O,.,9%,-3%,25%,5,11%
COc1cccc(-c2nc(NC3CC3)c3ccccc3n2)c1,.,.,.,-1%[0.501 µM],.,.
COC(=O)c1ccccc1NC(=S)NC(=O)C1CC1,.,25%,-12%,50µM*,.,?
Cc1ccc(S(=O)(=O)N2CCCC(C(=O)N3CCN(c4ccccc4)CC3)C2)cc1 (configuration not stated),.,5%,-23%,-1%,-7,-33%
S=c1[nH]nc(Cc2cccs2)n1-c1ccccc1,6%,32%,7.9µM*,10%[0.501 µM],-5,-32%
COC(=O)c1[nH]c(C)c(/C(O)=C2\C(=O)C(=O)N(CCN3CCOCC3)C2c2cccs2)c1C (configuration not stated),6%,12%,-25%,45µM*,0,-5%
CCc1ccc2c(c1)C1(C(=O)N2)N2CCCC2C(C(=O)c2ccc3ccccc3c2)C12C(=O)Nc1ccccc12 (configuration not stated),-15%,-14%,-36%,14µM*,-1,?
O=c1[nH]c(=O)n(Cc2ccccc2)c2nc(-c3ccco3)cc(C(F)(F)F)c12,-2%,31%,-2%,-5%[59 µM],?,17%
COc1ccccc1NC(=S)NNC(=O)c1cc(C)nn1C,.,33%,-14%,?,-1,-21%
Clc1ccc(/C(Cc2nc3ccccc3[nH]2)=N\Nc2ccccc2)cc1,?,-11%,?,7.1µM*,-10,?
O=C(Cn1nc(-c2ccc(Cl)cc2)ccc1=O)NCCc1ccccc1,.,54%,0%,10%[59 µM],.,3%
CC(C)c1ccc(/C=C2\SC(=S)N(CC(=O)NCCCN3CCOCC3)C2=O)cc1,.,?,?,79µM*,9,32µM*
COc1ccc(CNC(=O)Cn2ncn3nc(-c4cccs4)cc3c2=O)cc1,.,-3%,-17%,?,.,-18%
O=S(=O)(c1ccccc1F)N(Cc1ccco1)Cc1nnc(-c2ccccc2Br)o1,-2%,20%,-16%,79µM*,2,7%
CN1CCN(C(=O)c2cccc(-c3ccc4nncn4c3)c2)CC1,.,.,.,.,2,.
Clc1ccccc1-c1nccc(NCc2ccccc2)n1,.,.,.,14%[0.501 µM],.,.
Cc1cc(F)ccc1S(=O)(=O)Nc1ccc(O)c(Sc2ncn[nH]2)c1,.,-6%,-29%,40µM*,-15,-1%
COCCNC(=O)CN1C(=O)CCn2nc(-c3cn(C)c4ccccc34)cc21,.,9%[57 µM],-14%,8%[59 µM],.,-4%
O=C(/C=C/c1ccccc1Cl)Nc1ccc2c(c1)C(=O)NC2=O,.,?,?,25µM*,-26,71µM*
CCn1c(CCNC(=O)c2cccs2)n[nH]c1=S,25%,34%,?,?,-8,24%
COC(=O)C(c1cc(OC)c(O)c(OC)c1)(N1CCNC(C)C1)C(F)(F)F (configuration not stated),3%,37%,28%,10µM*,0,-5%
Cc1nc(SCC(=O)NCc2ccco2)c2c3c(sc2n1)CCCC3,-21%,0%,-20%,-22%[59 µM],-15,-39%
CCNc1cccc(S(=O)(=O)N2CCN(S(=O)(=O)c3ccc4c(c3)OCCO4)CC2)c1,.,.,-35%,.,.,.
Cc1ccccc1NC(=S)NNC(=O)c1cccnc1,3%,-3%,22µM*,1.8µM*,-18,-2%
CCS(=O)(=O)N1CC(=O)N(c2cc(Cl)ccc2C)C(C)(C(=O)NC2CCCCCC2)C1 (configuration not stated),.,-7%,-12%,1%[59 µM],.,4%
SMILES,L3MBTL1 block,HP1b binding inh,JMJD2A Tudor,G9a block,PI5P4Ka inh,BAZ2B inh
C/C(=N\NC(=O)c1ccncc1)c1ccc(N(C)C)cc1,7%,-10%,18µM*,-6%,-30,-2%
Cc1cs/c(=N\N=C2CCCCC2)n1Cc1ccco1,-29%,?,?,?,2,45µM*
O=C(CCCN1C(=O)/C(=C\c2ccccc2)SC1=S)N1CCOCC1,-7%,?,?,.,-1,.
O=C1CCc2cc(S(=O)(=O)Nc3ccc4ncccc4c3)ccc2N1,.,.,-16%,.,.,.
COc1ccc(CNC(=O)c2cnc3ccc(C)cn3c2=O)cc1,.,5%,-19%,9%[59 µM],.,8%
COc1ccc2cc(C(=O)N3CCN(Cc4ccc5c(c4)OCO5)CC3)[nH]c2c1,.,79%,-6%,-43%,5,?
CCN(CC)c1ccc(/C=N/N2CCN(Cc3ccccc3Cl)CC2)cc1,?,?,18µM*,8.9µM*,16,7.1µM*
Nc1nc(N)c2[nH]c(=S)[nH]c2n1,.,?,3.5µM*,.,-52*,.
CCCCn1c(N)c(N(CC)C(=O)CSCC(=O)Nc2ccc(OC)cc2)c(=O)[nH]c1=O,3%,24%,4%,50µM*,4,12%
Cc1ccc(C(OCC(O)CN2CCCCC2)c2ccccc2)cc1 (configuration not stated),.,28%,-5%,-1%,3,0%
Cc1nc2n(c(=O)c1CCN1CCC(c3noc4cc(F)ccc34)CC1)CCCC2O (configuration not stated),.,.,.,30µM*,.,.
CC(C)CCn1c(SCC(=O)N2CC(=O)Nc3ccccc32)nc2scc(-c3cccs3)c2c1=O,.,21%,-19%,-7%[59 µM],-67*,-11%
Cc1nc(/C=[N+](\[O-])C(C)(C)/C=N/O)n(O)c1C,.,24%,7.9µM*,?,-7,50µM*
CCCOc1ccc(CNC(=O)c2cc3oc4ccccc4c3n2C)cc1,.,41%,-1%,17%[59 µM],.,-20%
COC(=O)c1[nH]c(C)c(/C(O)=C2\C(=O)C(=O)N(CCN3CCOCC3)C2c2ccccc2OC)c1C (configuration not stated),-3%,18%,50µM*,50µM*,-4,-3%
O=C(c1ccccc1)N1CCCC(C(=O)N2CCCCCC2)C1 (configuration not stated),14%,79%,-5%,5%[2.33 µM],0,-9%
Cc1ccc(-n2sc3ccccc3c2=O)cc1S(=O)(=O)N1CCCCC1,-16%,?,7.9µM*,0.89µM*,-111*,5.6µM*
COc1ccc(C#Cc2ccc3c(=O)c4ccccc4n(C)c3c2)cc1,45%,94%,19%,?,0,47%[57.1 µM]
COCCNc1nc(NCc2ccc(C)cc2C)c2sccc2n1,.,.,.,.,-1,.
Cc1nc(C)c(C(=O)O)c(-c2ccsc2)c1C(=O)O,.,10%,-15%,50µM*,-1,-5%
